# This is part of a sample that, as a whole, favours compounds with a hit. Of some 79,000 tested, about 15% had one in any assay. Values without a mark were called inactive. Activity calls are given as the source filed them. No stated cut-off is given here; in the data, active means growth inhibition above about 70%; inactive means the rest.
# Key:
# [1] = NCI Yeast Anticancer Drug Screen. Data for the rad52 strain (AID 147);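 further: 0% = growth of vehicle-treated control cultures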; settings: S. cerevisiae rad52 mutant growth inhibition, stronger effect = higher value
# In short: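 Screen used a yeast mutant impaired in DNA repair. After compound exposure, growth was measured. Values reflect inhibition compared with vehicle-treated cells.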
# [2] = NCI Yeast Anticancer Drug Screen. Data for the rad50EPP+ strain (AID 151);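 further: 0% = growth of vehicle-treated control cultures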; settings: S. cerevisiae rad50 mutant strain, stronger effect = higher value
# In short: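 Exposing the rad50EPP+ strain to each compound, growth was compared with vehicle-only cultures to give inhibition.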
# [3] = NCI Yeast Anticancer Drug Screen. Data for the mgt1 strain (AID 153); settings: S. cerevisiae mgt1 mutant growth inhibition, stronger effect = higher value
# In short: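 Genetically defined yeast (mgt1) treated with compound; inhibition of growth expressed against vehicle-treated controls.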
# [4] = NCI Yeast Anticancer Drug Screen. Data for the rad50 strain (AID 155);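 further: 0% = growth of vehicle-only cultures of the same strain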; settings: S. cerevisiae rad50 strain growth inhibition, stronger effect = higher value
# In short: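 Relative growth inhibition (compound vs vehicle) was measured in yeast with a defined repair-gene alteration.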
# [5] = NCI Yeast Anticancer Drug Screen. Data for the mec2-1 strain (AID 157); settings: S. cerevisiae mec2-1 strain, stronger effect = higher value
# In short: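 Readout is yeast growth inhibition, normalised to vehicle-treated controls, in the mec2-1 strain exposed to compound.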
# [6] = NCI Yeast Anticancer Drug Screen. Data for the rad14 strain (AID 159);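 further: 0% = growth of vehicle-treated control cultures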; settings: S. cerevisiae rad14 strain growth inhibition, stronger effect = higher value
# In short: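 Screen for anticancer potential: a yeast strain altered in DNA damage repair is grown with compound, and reduced growth is quantified against vehicle controls.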
# [7] = NCI Yeast Anticancer Drug Screen. Data for the sgs1 mgt1 strain (AID 161);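 further: 0% = growth of cultures given vehicle only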; settings: S. cerevisiae sgs1 mgt1 strain, stronger effect = higher value
# In short: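 This yeast growth screen uses a strain with defined DNA-repair lesions; compound-treated growth is compared with vehicle-treated growth.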
# [8] = NCI Yeast Anticancer Drug Screen. Data for the CLN2oe strain (AID 163);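 further: 0% = growth of vehicle-only control cultures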; settings: S. cerevisiae CLN2oe strain, stronger effect = higher value
# In short: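 Values reflect how much compound exposure reduced yeast growth, referenced to vehicle-exposed cells. Assay organism is a strain with a defined genetic change affecting cell-cycle control.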
# [9] = NCI Yeast Anticancer Drug Screen. Data for the cln2 rad14 strain (AID 165);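 further: 0% = growth equal to vehicle treated cultures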; settings: S. cerevisiae cln2 rad14 strain, stronger effect = higher value
# In short: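 Relative to vehicle controls, growth inhibition of compound-treated cln2 rad14 yeast was recorded.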
# [10] = NCI Yeast Anticancer Drug Screen. Data for the bub3 strain (AID 167); settings: S. cerevisiae bub3 mutant strain, stronger effect = higher value
# In short: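 Screening used yeast with an engineered genetic alteration affecting cell cycle control. Compound-exposed cultures were compared with vehicle cultures, and reduced growth was taken as inhibition.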
# [11] = NCI Yeast Anticancer Drug Screen. Data for the wt2 strain (AID 169);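 further: 0% = growth of vehicle-treated yeast cultures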; settings: S. cerevisiae wt2 strain growth inhibition, stronger effect = higher value
# In short: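 Values express reduction in yeast growth under compound treatment, referenced to vehicle-treated cells.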
# [12] = NCI Yeast Anticancer Drug Screen. Data for the mlh1 strain (AID 171);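 further: 0% = growth of vehicle-treated control cultures of the same strain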; settings: S. cerevisiae mlh1 strain growth inhibition, stronger effect = higher value
# In short: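 Steps: expose the defined-mutant yeast strain to compound; expose a parallel culture to vehicle; measure growth; express compound effect as inhibition relative to the vehicle culture.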
# [13] = NCI Yeast Anticancer Drug Screen. Data for the sgs1 strain (AID 173);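 further: 0% = growth of vehicle-only control cultures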; settings: S. cerevisiae sgs1 mutant, stronger effect = higher value
# In short: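 Treat defined-mutant yeast with compound; measure growth; calculate inhibition relative to vehicle-treated cells.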
# [14] = NCI Yeast Anticancer Drug Screen. Data for the mlh1 rad18 strain (AID 175); settings: S. cerevisiae mlh1 rad18 strain growth inhibition, stronger effect = higher value
# In short: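 Test agents were incubated with a yeast strain of defined genotype (DNA damage repair defect). Inhibition of growth was derived by comparison with vehicle-exposed cultures.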
# [15] = NCI Yeast Anticancer Drug Screen. Data for the rad18 strain (AID 177); settings: S. cerevisiae rad18 mutant growth inhibition, stronger effect = higher value
# In short: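 A genetically defined yeast mutant impaired in DNA damage repair was treated with test compounds, then its growth was measured against cultures receiving vehicle alone.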
# [16] = at 5.0 µM (retest, dose inferred, filed as 0.5)
# [17] = at 50.0 µM (retest, dose inferred, filed as 5.0)
smiles,measurement,setting,value
CCS(=O)(=O)c1ccc(/C=C/C=N/NC(=S)NCC(C)C)cc1,growth inhibition,[1]; at 1.2 µM,5%
same,growth inhibition,[1]; at 3.7 µM,3%
same,growth inhibition,[1]; at 11.0 µM,-1%
same,growth inhibition,[1]; at 33.0 µM,3%
same,growth inhibition,[1]; at 100.0 µM,1%
same,growth inhibition,[2]; at 1.2 µM,3%
same,growth inhibition,[2]; at 3.7 µM,5%
same,growth inhibition,[2]; at 11.0 µM,5%
same,growth inhibition,[2]; at 33.0 µM,6%
same,growth inhibition,[2]; at 100.0 µM,-9%
same,growth inhibition,[3]; at 1.2 µM,-2%
same,growth inhibition,[3]; at 3.7 µM,2%
same,growth inhibition,[3]; at 11.0 µM,-2%
same,growth inhibition,[3]; at 33.0 µM,5%
same,growth inhibition,[3]; at 100.0 µM,44%
same,growth inhibition,[4]; at 1.2 µM,6%
same,growth inhibition,[4]; at 3.7 µM,3%
same,growth inhibition,[4]; [16],5%
same,growth inhibition,[4]; at 11.0 µM,-4%
same,growth inhibition,[4]; at 33.0 µM,10%
same,growth inhibition,[4]; [17],-7%
same,growth inhibition,[4]; at 50.0 µM,0.25%
same,growth inhibition,[4]; at 100.0 µM,5%
same,growth inhibition,[5]; at 1.2 µM,0%
same,growth inhibition,[5]; at 3.7 µM,1%
same,growth inhibition,[5]; [16],-25%
same,growth inhibition,[5]; at 11.0 µM,2%
same,growth inhibition,[5]; at 33.0 µM,3%
same,growth inhibition,[5]; [17],-24%
same,growth inhibition,[5]; at 50.0 µM,4.2%
same,growth inhibition,[5]; at 100.0 µM,4%
same,growth inhibition,[6]; at 1.2 µM,4%
same,growth inhibition,[6]; at 3.7 µM,3%
same,growth inhibition,[6]; at 11.0 µM,0%
same,growth inhibition,[6]; at 33.0 µM,5%
same,growth inhibition,[6]; at 100.0 µM,3%
same,growth inhibition,[7]; [16],6%
same,growth inhibition,[7]; [17],62%
same,growth inhibition,[7]; at 50.0 µM,77% (active)
same,growth inhibition,[8]; at 1.2 µM,2%
same,growth inhibition,[8]; at 3.7 µM,-2%
same,growth inhibition,[8]; at 11.0 µM,-3%
same,growth inhibition,[8]; at 33.0 µM,1%
same,growth inhibition,[8]; at 100.0 µM,-7%
same,growth inhibition,[9]; [16],-7%
same,growth inhibition,[9]; [17],9%
same,growth inhibition,[9]; at 50.0 µM,-67.3%
same,growth inhibition,[10]; at 1.2 µM,3%
same,growth inhibition,[10]; at 3.7 µM,4%
same,growth inhibition,[10]; [16],-12%
same,growth inhibition,[10]; at 11.0 µM,0%
same,growth inhibition,[10]; at 33.0 µM,4%
same,growth inhibition,[10]; [17],50%
same,growth inhibition,[10]; at 50.0 µM,39.1%
same,growth inhibition,[10]; at 100.0 µM,8%
same,growth inhibition,[11]; at 1.2 µM,-8%
same,growth inhibition,[11]; at 3.7 µM,-5%
same,growth inhibition,[11]; at 11.0 µM,-17%
same,growth inhibition,[11]; at 33.0 µM,-5%
same,growth inhibition,[11]; at 100.0 µM,55%
same,growth inhibition,[12]; at 1.2 µM,4%
same,growth inhibition,[12]; at 3.7 µM,0%
same,growth inhibition,[12]; at 11.0 µM,-3%
same,growth inhibition,[12]; at 33.0 µM,13%
same,growth inhibition,[12]; at 100.0 µM,41%
same,growth inhibition,[13]; at 1.2 µM,-4%
same,growth inhibition,[13]; at 3.7 µM,1%
same,growth inhibition,[13]; at 11.0 µM,-24%
same,growth inhibition,[13]; at 33.0 µM,1%
same,growth inhibition,[13]; at 100.0 µM,48%
same,growth inhibition,[14]; [16],8%
same,growth inhibition,[14]; [17],43%
same,growth inhibition,[14]; at 50.0 µM,4%
same,growth inhibition,[15]; at 1.2 µM,6%
same,growth inhibition,[15]; at 3.7 µM,2%
same,growth inhibition,[15]; at 11.0 µM,-1%
same,growth inhibition,[15]; at 33.0 µM,5%
same,growth inhibition,[15]; at 100.0 µM,9%
